Screening data (PubChem)
DAX1 inh-1: NR0B1 (DAX1) inhibition. 340,000 tested, 0.99% active. HEK293 Gal4-DAX1 luciferase reporter, luminescence. inhibition, % at 6.75 µM. P51843;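 active means inhibition above the mean over all tested compounds plus 3 SD, cut at about 4.2% in these data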;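 further: 0% = DAX1-transfected cells with DMSO and 100% = empty-vector control cells with DMSO; inhibition shows as a rise in luminescence from relieved DAX1 repression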
Target sequence (P51843 207-470 limits assumed): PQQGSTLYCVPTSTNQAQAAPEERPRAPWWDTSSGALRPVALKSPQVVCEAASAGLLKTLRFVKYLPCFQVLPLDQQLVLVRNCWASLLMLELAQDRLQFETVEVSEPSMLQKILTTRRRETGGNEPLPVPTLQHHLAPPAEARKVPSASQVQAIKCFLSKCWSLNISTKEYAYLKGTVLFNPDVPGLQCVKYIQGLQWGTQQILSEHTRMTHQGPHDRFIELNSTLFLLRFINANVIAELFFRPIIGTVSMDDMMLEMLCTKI
hcDAF12 agonist: activators of H. contortus DAF-12 nuclear receptor | HEK293 hcDAF-12 lit1-tk-luc reporter, luminescence; 0% DMSO, 100% Δ7-dafachronic acid | activation, % at 6.8 µM | 370,000 tested, 1.4% active;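 active means activation above the mean of all tested compounds plus 3 SD, cut at about 5.5% in these data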;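 further: 100% = response to 3 µM Δ7-dafachronic acid high control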
DAX1 inh-2: blocks DAX1 repression of SF-1 activated StAR promoter. HEK293T StAR-luciferase reporter, SF-1/DAX-1 repression relief. inhibition, % at 6.8 µM. 370,000 tested, 1.1% active. AID 652010;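 active means inhibition above the mean over all tested compounds plus 3 SD, cut at about 3.6% in these data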;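 further: 0% = DAX-1 cells with DMSO and 100% = cells lacking DAX-1 with DMSO; higher inhibition means more luminescence from relief of DAX-1 repression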
hgDAF-12 ag: hgDAF-12 agonism, primary luciferase screen; HEK293 GAL4-hgDAF12 UAS-luciferase reporter, agonist luminescence; normalized to butyrate control; activation, % at 6.8 µM; 370,000 tested, 1.8% active; AID 687014;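 active means activation above a cutoff set at the mean of all screened compounds plus 3 SD, cut at about 10% in these data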;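 further: 0% = DMSO wells and 100% = sodium butyrate wells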
ssDAF12 agonist: S. stercoralis DAF-12 activation, primary screen; HEK293 ssDAF-12/GRIP1 lit1-tk-luc reporter, luminescence; % of 3 µM dafachronic acid response; activation, % at 6.8 µM; AID 652126; 370,000 tested, 1% active;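 active means activation above the mean over all tested compounds plus 3 SD, cut at about 0.9% in these data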;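 further: 0% = DMSO-only wells and 100% = 3 µM delta7-dafachronic acid wells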
LXRb hcDAF ctr: activates human LXR-beta, counter-screen for hcDAF-12 agonists. shares compounds with hcDAF12 agonist. HEK293 Gal4-LXR tk-luc reporter, luminescence, 24 h; normalized: DMSO 0%, positive control 100%. activation, % at 6.8 µM. 3,400 tested, under 10 active. AID 743027;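 active means mean percent activation of the reporter above a cutoff set as the average over tested compounds plus their standard deviation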
hcDAF12 ag: confirmation of H. contortus DAF-12 agonists. shares compounds with hcDAF12 agonist. HEK293 hcDAF-12 lit1-tk-luc reporter, luminescence; % of Δ7-dafachronic acid response. activation, % at 6.8 µM. 3,400 tested, 61% active. AID 743032;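 active means mean activation across triplicate tests above the threshold derived from the earlier primary screen, cut at about 5.5% in these data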;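 further: 0% = DMSO only wells and 100% = 3 µM Δ7-dafachronic acid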
* = called active by the depositor; . = no result given. Most compounds without a hit are left out; they make up all but 4.1% or so of the library.

SMILES | DAX1 inh-1 | hcDAF12 agonist | DAX1 inh-2 | hgDAF-12 ag | ssDAF12 agonist | LXRb hcDAF ctr | hcDAF12 ag
CC1(C)CC(=O)c2cc(OCC(=O)O)ccc2O1 | 0 | 0 | 0 | 0 | -2 | . | .
CCCOc1ccc(CN(CCO)CCO)cc1[N+](=O)[O-] | 1 | 7.3* | 1 | 2 | 0 | 0 | 4
COc1ccccc1C(=O)NNC(=S)Nc1ccccc1 | 3 | 11* | 1 | 7 | 0 | 0 | 9.0*
NNc1nc2c(-c3ccc(Cl)cc3)nnn2c2ccccc12 | 5.8* | 8.1* | 2 | 10 | 0 | 1 | 14*
Cc1ccccc1NC(=O)CSc1nc2c(c(=O)n(C)c(=O)n2C)n1C | 1 | -1 | 0 | -1 | -1 | . | .
N#C/C(=C\c1ccc(N2CCOCC2)o1)c1nc2ccccc2[nH]1 | 3 | 11* | 3 | -1 | 0 | 2 | 5.9*
Cc1c(O)ccc(/C=N/Nc2ncccc2[N+](=O)[O-])c1O | 0 | 7.5* | 1 | 10 | 1.2* | 2 | 6.0*
C[C@@H]1CCN(C2CC2)S(=O)(=O)c2c(cccc2N2CC[C@@H](O)C2)O1 | . | -1 | -1 | 0 | -1 | . | .
CCn1nc2cc(C(=O)NCCc3cccs3)ccc2c1OC | 4.6* | 8.1* | 2 | 8 | 0 | 1 | 5.7*
COc1ccc(-c2ccc(C(=O)Nc3cccc(C(C)=O)c3)c3occc23)c(C)c1 | . | -5 | -4 | 0 | -2 | . | .
O=C1/C(=C/Nc2ccc3c(c2)OCO3)CCc2ccccc21 | -3 | 9.4* | 1 | 9 | 0 | 1 | 7.5*
CC(C)c1ccc2c(c1)C1Cc3ccccc3C1N2 (centres undefined) | 3 | 7.8* | 1 | 6 | -1 | 0 | 5
COc1cc2c(cc1NC(=O)C(C)OC(=O)C1CC(=O)N(Cc3ccco3)C1)oc1ccccc12 (centres undefined) | 1 | 8.8* | 1 | 6 | 1.5* | 0 | 8.0*
COc1ccc(C(=O)Nc2cc3c(cc2Cl)OCCCO3)cc1 | 3 | 3 | 2 | 10 | 0 | . | .
COC(=O)c1[nH]c2ccccc2c1NC(=O)Oc1ccccc1 | 3 | 8.4* | 1 | 6 | 0 | 0 | 7.4*
O=C(Nc1ccc(Cl)cc1)Nc1cnccn1 | 4 | -1 | 0 | 7 | -2 | . | .
CCc1ccc2nc(NC(=O)CCCc3cccs3)sc2c1 | 1 | 1 | 1 | 3 | 0 | . | .
COc1ccc2oc(C)c(C(=O)c3ccc(C)cc3)c2c1 | 1 | -1 | 0 | 5 | -1 | . | .
COc1ccccc1Cc1c(-c2ccc(F)cc2)nc2ccc(Cl)cn12 | . | 7.0* | 4.0* | 11* | 0 | 0 | 1
Oc1ccccc1-c1csc(-c2ccccc2)n1 | 4.9* | 14* | 2 | 20* | 5.1* | 2 | 15*
COC(=O)C1=C(C)N(Cc2ccc(C(F)(F)F)cc2)C(=NCC2CC2)NC1c1ccccc1 (centres undefined) | . | 0 | 0 | 1 | -1 | . | .
CCOC(=O)c1sc(NC(=O)c2ccc(C)o2)nc1C | 1 | 8.8* | 4 | 11* | 0 | 1 | 8.6*
COC(=O)[C@]12C[C@H](CC(=O)NCC34CC5CC(CC(C5)C3)C4)C(=O)N(Cc3ccc(Cl)cc3Cl)C1=C[C@H](C(C)C)O[C@@H]2C1CC1 | . | -1 | 0 | 3 | -2 | . | .
CCOc1ccc(C=NNC(=O)c2cc(-c3ccc(Cl)cc3)n[nH]2)cc1 | . | -2 | -4 | 5 | -2 | . | .
Cc1ccccc1-c1cc2c(nn1)-c1ccccc1C2=O | 0 | 7.2* | 0 | 5 | 1.5* | 1 | 6.2*
